Compound activity: PubChem, National Center for Advancing Translational Sciences (NCATS)
NS1 function inh: inhibitors of influenza NS1 protein function; hit rate 0.4% among 270,000; Potency, µM (titrated, usually from 46.1 µM), for the others: at the top dose activity, positive = more growth; calls by dose curve; note: actives are rising curves; nearly all actives have a fitted effect of over 50% in size
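OD600 was taken as the measure of yeast growth restored by compound in an NS1-expressing S. cerevisiae strain. Cells had been washed out of glucose medium and diluted 1:100 into galactose -URA medium, pH 6.0.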
SARS PLpro yeast: inhibitors of SARS-CoV papain-like protease in yeast | S. cerevisiae expressing SARS-CoV PLpro, growth rescue | Potency, µM (highest dose often 32.9 µM), without a hit: at the highest dose activity, positive = growth rescue, hits mostly activators | AID 485353 | hit rate 0.19% among 330,000; calls by dose curve; note: 0% is about no effect; nearly all actives have a fitted effect of over 55% in size
Pf growth 48h: inhibits P. falciparum growth in the first generation, 48 h. P. falciparum luciferase growth in erythrocytes, 48 h. Potency, µM (titrated, usually from 28.7 µM), inactives show top-dose activity change, negative = inhibition, hits mostly inhibitors. hit rate 5.9% among 310,000. AID 504832; note: % is set by controls: 0 for no effect and ±100 for the full control effect
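Here the parasites carry a stable luciferase gene and grow inside erythrocytes in Albumax-based RPMI medium with compound for one erythrocytic cycle. Activity is scored as loss of luminescent signal.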
RE007 growth inh: less growth of the S. pombe RE007 Vpr strain; AID 651644; Potency, µM (series often up to 92.2 µM), without a hit: at the top dose activity change, negative = less growth, usual class: inhibitors; hit rate 0.21% among 360,000; S. pombe RE007 Vpr strain, BacTiter-Glo ATP luminescence, 24 h; active = well fitted falling curve with a large enough effect; inconclusive = small, poorly fitted or top-dose-only effect; inactive = no such curve, though single readings can be large or run the other way; note: % is set by controls: 0 for no effect and ±100 for the full control effect; nearly all actives have a fitted effect of over 50% in size
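Fission yeast strain RE007, carrying one chromosomally integrated HIV-1 vpr copy, was seeded at OD 0.01 in PMG+AL medium with 23 nL pinned compound. After 24 h at 30 °C and 99% humidity, viability was read by BacTiter-Glo luminescence.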
Pf growth 96h: inhibits malaria parasite growth, 96 h; hit rate 6.9% among 320,000; P. falciparum luciferase reporter growth, 96 h; AID 504834; Potency, µM (series often up to 28.7 µM), for inactives: top-dose activity change, negative = inhibition, actives largely listed as inhibitors; note: % is set by controls: 0 for no effect and ±100 for the full control effect
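96 h incubation, 37 C, 5% CO2, of luciferase-reporter P. falciparum-infected RBCs (2% hematocrit, 0.05% parasitemia final) with test compounds; endpoint luminescence.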
Starred values were filed as active, the others as inactive; ? = inconclusive; . = not tested or not shown; [ ] = remark or other dose. Compounds with a hit are over-represented: about 9.5% of the library has one in this group of screens. Unless noted, calls come from the whole dose curve; as a rule, active = well fitted inhibition curve with a large enough effect; inconclusive = small, poorly fitted or top-dose-only effect, or another doubt; inactive = no such curve, though single readings can be large or run the other way. Potency is the fitted concentration of half-maximal effect.

SMILES	NS1 function inh	SARS PLpro yeast	Pf growth 48h	RE007 growth inh	Pf growth 96h
CC(C)c1nnc(NC(=O)CCS(=O)(=O)c2nc(-c3cccs3)cc(C(F)(F)F)n2)s1	2%	5%	28%	-10%	0.74µM*
CN(Cc1ccccc1)C(=O)C1CCN(S(=O)(=O)c2ccc(-n3cnnn3)cc2)CC1	-5%	-1%	0%	13%	6%
Cc1cccc(COC[C@H](Cc2ccccc2)N2CCN(C(=O)c3ccc(Cl)c(Cl)c3)CCC2=O)c1	.	.	.	7%	.
Cc1c(C)n(C)c2ccc(C(=O)NCCCN3CCN(c4ccccc4F)CC3)cc12	15%	-3%	10µM*	2%	-20%
COc1ccc(Br)cc1CNC(=O)c1ccc2c(c1)N(C)CCS2	-13%	-9%	?	-7%	?
CCC(=O)c1c(O)cc(O)cc1O	.	.	-18%	.	?
O=C(NCCN1CCCC1)C1CCC(=O)N(CCCN2CCOCC2)C1 (stereo unspecified)	-7%	-2%	9%	-10%	?
CCCCC(C(=O)NC(C)(C)C)N(Cc1ccccc1Cl)C(=O)c1snc(C(N)=O)c1N (stereo unspecified)	3%	-2%	10µM*	-8%	86%
Cc1cccc(C)c1N1CCN(C(c2cc3ccccc3o2)c2nnnn2C(C)(C)C)CC1 (stereo unspecified)	.	.	.	6%	.
COc1cc(C(=O)OCC(C)=O)ccc1OCc1c(C)noc1C	.	0%	-3%	0%	16%
COc1ccc(OC)c(Nc2nc(-c3sc(N)nc3C)cs2)c1	-37%	-2%	15µM*	-9%	.
CCCC(=O)NC(c1ccccc1Cl)c1c(O)ccc2ccccc12 (stereo unspecified)	9%	7%	10µM*	-7%	22%
CCN1CCN(C(=O)C2CCN(S(=O)(=O)c3ccc4c(c3)NC(=O)C(C)S4)CC2)CC1 (stereo unspecified)	-1%	2%	?	17%	2.9µM*
CN(C)S(=O)(=O)c1ccc(/C(O)=C2/C(=O)C(=O)N(CCCN3CCOCC3)C2c2ccncc2)cc1 (stereo unspecified)	.	.	.	-10%	.
COc1cccc(Nc2nc(-c3sc(NC(=O)CC(C)C)nc3C)cs2)c1	2%	-1%	?	11%	13µM*
C(=N\Nc1nc(N2CCCC2)nc(N2CCCC2)n1)/c1cccnc1	9%	0%	28%[1.15 µM]	-9%	7%
O=C(Nc1ccc(Cl)cc1)N1CCC(c2nc(-c3cccs3)no2)CC1	-52%	-10%	21%	3%	37%
O=C(NCCN1CCCCC1)Nc1cccc(Cl)c1Cl	-11%	-7%	31%	7%	13µM*
CCCN(CC(=O)Nc1ccccc1C)C(=O)CCl	.	2%	?	1%	1.7µM*
O=C(CCc1nnc2ccc(NCc3ccco3)nn12)N1CCCCC1	16%	27%	-1%	4%	-28%
COc1ccc(-n2c(=O)c(CCC(=O)N(C)Cc3cccs3)nc3ccccc32)cc1	.	0%	13µM*	9%	?
CC(=O)Nc1ccc(C(=O)NCC2(N3CCCCC3)CCCCC2)cc1	4%	-5%	-20%	-23%	-5%
CCCCC/C=C\C/C=C\C/C=C\CCCCC(=O)O	.	.	?	2%[18.4 µM]	0%
CCOc1ccc(-n2c(SCC(=O)Nc3cc(OC)c([N+](=O)[O-])cc3C)nc3ccccc32)cc1	27%	8%	-17%	13%	?
CCN(CC)S(=O)(=O)c1cccc(C(=O)NCC2CCCO2)c1 (stereo unspecified)	1%	5%	.	0%	-28%
SMILES	NS1 function inh	SARS PLpro yeast	Pf growth 48h	RE007 growth inh	Pf growth 96h
COCCCn1c(=O)c2sccc2n2c(CCCC(=O)N(C)Cc3ccco3)nnc12	-1%	2%	-15%	19%	?
Cc1c(CN(C)C)c2c(n1Cc1ccccc1)C(=O)c1ccc(Br)cc1-2	-15%	-10%	.	-28%	2.3µM*
Cc1ccc(-c2nnc(-n3ncc(C#N)c3N)c3ccccc23)cc1C	-2%	17%	32%	4%	-9%
Cc1cc(C)c(S(=O)(=O)NCc2cccnc2)c(C)c1	-1%	-2%	0%	8%	217%
COc1ccc(Cn2c(=O)n(Cc3ccco3)c(=N)c3c4c(sc32)COC(C)(C)C4)cc1	-56%	-7%	5.9µM*	7%	13µM*
O=C1NC[C@@H](CCCCN2C[C@H](Cc3ccc(O)cc3)N(CC3CCCCC3)C(=O)C2=O)N(CC2CCCCC2)C1=O	.	.	.	2%	.
Cn1cc(CN2CC3C[C@@H]4CC2C[C@H](C3)C4)c(-c2ccc3c(c2)OCCO3)n1	5%	1%	-20%	-4%	12µM*
CCOc1cc(C(c2c(C)[nH][nH]c2=O)c2c(C)[nH][nH]c2=O)ccc1OS(=O)(=O)c1ccc(C)cc1	1%	-5%	15µM*	18%	.
Cc1ccc(-n2c(O)c(/C=N/N3CCCCC3c3cccnc3)c(=O)[nH]c2=S)cc1 (stereo unspecified)	-7%	-1%	14%	15%	?
COc1ccc(NC(=O)CS(=O)(=O)Cc2nc(-c3ccc(C)cc3)oc2C)cc1	-6%	?	42%	8%	-26%
COc1ccc(-n2nc(C(=O)NCC(=O)NCc3ccc(F)cc3)c3ccccc3c2=O)cc1	-6%	2%	?	-13%	6.6µM*
CCc1ccccc1Nc1nc(N)nc(COC(=O)CCC(=O)c2ccc(F)cc2)n1	.	-2%	?	3%	?
COc1ccc(-n2nc(C(=O)NCc3ccco3)c3ccccc3c2=O)cc1	1%	-7%	.	-4%	3.3µM*
CC(=O)Nc1cccc(-c2cnc(N)c(C(=O)c3cccnc3)n2)c1	.	1%	.	6%	.
C[C@H](NC(=O)c1nc[nH]c1C(=O)N[C@@H](C)C(=O)OCc1ccccc1)C(=O)OCc1ccccc1	?	3%	31%	11%	7%
CC(C)c1ccccc1NC(=O)CNCCOc1ccccc1F	-3%	0%	.	-4%	-14%
CC(C)=NOC(=O)c1c(C)noc1-c1snnc1C	-33%	-1%	1.7µM*	15%	1.9µM*
COc1ccc(CNC(=O)C(c2ccc(C)o2)N(Cc2cccs2)C(=O)Cc2cccs2)cc1 (stereo unspecified)	7%[9.22 µM]	0%	15µM*	-9%	160%
Cc1cc(O)c(C=Nc2ccc(Cl)cn2)c(=O)o1	15%	-6%	.	-29%	-1%
Cc1cc(C(=O)CSc2nnc(-c3ccc(F)cc3)o2)c(C)n1CC1COc2ccccc2O1 (stereo unspecified)	14%	7%	?	-1%	?
